Assay results as given in PubChem BioAssay AID1159580 (chemical genetic matrix, 2015).
Several values for one entry are separate records, joined by “and”; a condition that tells them apart may be missing. Equal entries are not always repeated. About 2,000 (36%) of roughly 5,500 compounds were called active. Not shown: some 18% with an inconclusive outcome. No stated cut-off is given here; in the data, active means normalized growth mostly below about 0.91 (no sharp cut-off); inconclusive means no clear call, values can overlap the other calls; inactive means mostly above about 0.92. Some of the results follow.

Test: chemical genetic growth profiling, strain panel (AID 1159580);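 further: tested at 20 µM; growth read once vehicle control cultures reached saturation at 30 °C; 1 = growth at the plate median or of vehicle wells; lower values mean less growth of the strain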
Conditions: growth OD

Measured: normalized growth

CC(NC(C)(C)C)C(=O)c1cccc(Cl)c1 (stereo unspecified)
inactive: S. cerevisiae deletion strains, locus YJR075W, strain HOC1, hits give low values 1.02 | S. cerevisiae deletion strains, locus YKL009W, strain mrt4, hits give low values 0.977 | S. cerevisiae deletion strains, locus YKL068W, hits give low values 1.02 | S. cerevisiae deletion strains, locus YKL085W, strain MDH1 (second series), hits give low values 1.02 | S. cerevisiae deletion strains, locus YKL085W, strain MDH1, hits give low values 1.02 | S. cerevisiae deletion strains, locus YKL160W, strain elf1, hits give low values 0.996 | S. cerevisiae deletion strains, locus YKL190W, strain CNB1, hits give low values 1.01 | S. cerevisiae deletion strains, locus YKR001C, strain vps1, hits give low values 1.02 | S. cerevisiae deletion strains, locus YKR026C, strain gcn3, hits give low values 0.995 | S. cerevisiae deletion strains, locus YKR091W, strain srl3, hits give low values 0.998 | S. cerevisiae deletion strains, locus YLL001W, strain dnm1, hits give low values 0.993 | S. cerevisiae deletion strains, locus YLL026W, hits give low values 1 | S. cerevisiae deletion strains, locus YLL041C, strain sdh2, hits give low values 1 | S. cerevisiae deletion strains, locus YLR027C, strain aat2, hits give low values 1 | S. cerevisiae deletion strains, locus YLR039C, strain RIC1, hits give low values 1.03 | S. cerevisiae deletion strains, locus YLR058C, strain SHM2, hits give low values 1.01 | S. cerevisiae deletion strains, locus YLR102C, strain apc9, hits give low values 1.03 | S. cerevisiae deletion strains, locus YLR113W, strain HOG1, hits give low values 0.986 | S. cerevisiae deletion strains, locus YLR221C, strain rsa3, hits give low values 1.01 | S. cerevisiae deletion strains, locus YLR258W, strain gsy2, hits give low values 0.996 | S. cerevisiae deletion strains, locus YLR262C, strain YPT6 (second series), hits give low values 0.977 | S. cerevisiae deletion strains, locus YLR262C, strain YPT6, hits give low values 1.05 | S. cerevisiae deletion strains, locus YLR268W, strain sec22, hits give low values 1.03 | S. cerevisiae deletion strains, locus YLR320W, strain mms22, hits give low values 0.985 | S. cerevisiae deletion strains, locus YLR330W, strain CHS5, hits give low values 1.01 | S. cerevisiae deletion strains, locus YLR342W, strain FKS1 (second series), hits give low values 0.98 | S. cerevisiae deletion strains, locus YLR342W, strain FKS1, hits give low values 0.997 | S. cerevisiae deletion strains, locus YLR357W, strain rsc2, hits give low values 0.983 | S. cerevisiae deletion strains, locus YLR370C, strain arc18, hits give low values 1 | S. cerevisiae deletion strains, locus YLR371W, strain rom2, hits give low values 1.04 | S. cerevisiae deletion strains, locus YLR384C, strain iki3, hits give low values 0.993 | S. cerevisiae deletion strains, locus YLR418C, strain cdc73, hits give low values 1.03 | S. cerevisiae deletion strains, locus YML016C, strain PPZ1, hits give low values 1.01 | S. cerevisiae deletion strains, locus YML032C, strain rad52, hits give low values 1.03 | S. cerevisiae deletion strains, locus YML120C, strain ndi1, hits give low values 1.01 | S. cerevisiae deletion strains, locus YML124C, strain tub3, hits give low values 1.04 | S. cerevisiae deletion strains, locus YMR058W, strain fet3, hits give low values 0.997 | S. cerevisiae deletion strains, locus YMR078C, strain ctf18, hits give low values 1.04 | S. cerevisiae deletion strains, locus YMR125W, strain sto1, hits give low values 0.999 | S. cerevisiae deletion strains, locus YMR129W, hits give low values 1 | S. cerevisiae deletion strains, locus YMR205C, strain PFK2, hits give low values 0.982 | S. cerevisiae deletion strains, locus YMR223W, strain ubp8, hits give low values 1.01 | S. cerevisiae deletion strains, locus YMR231W, strain pep5, hits give low values 0.997 | S. cerevisiae deletion strains, locus YMR263W, strain SAP30, hits give low values 1.01 | S. cerevisiae deletion strains, locus YMR307W, strain GAS1, hits give low values 1 | S. cerevisiae deletion strains, locus YNL067W, strain RPL9B, hits give low values 1.01 | S. cerevisiae deletion strains, locus YNL071W, strain lat1, hits give low values 1.01 | S. cerevisiae deletion strains, locus YNL128W, strain TEP1, hits give low values 1.02 and 0.978 | S. cerevisiae deletion strains, locus YNL153C, strain GIM3, hits give low values 1.01 | S. cerevisiae deletion strains, locus YNL175C, strain NOP13, hits give low values 0.99 | S. cerevisiae deletion strains, locus YNL183C, strain NPR1, hits give low values 0.965 | S. cerevisiae deletion strains, locus YNL197C, strain WHI3, hits give low values 1.02 | S. cerevisiae deletion strains, locus YNL209W, strain ssb2, hits give low values 1.01 | S. cerevisiae deletion strains, locus YNL224C, strain SQS1, hits give low values 0.999 | S. cerevisiae deletion strains, locus YNL233W, strain BNI4, hits give low values 0.999 | S. cerevisiae deletion strains, locus YNL248C, strain rpa49, hits give low values 0.992 | S. cerevisiae deletion strains, locus YNL250W, strain rad50, hits give low values 1.04 | S. cerevisiae deletion strains, locus YNL271C, strain bni1, hits give low values 1.03 | S. cerevisiae deletion strains, locus YNL298W, strain CLA4, hits give low values 1 | S. cerevisiae deletion strains, locus YNL307C, strain MCK1, hits give low values 1.03 | S. cerevisiae deletion strains, locus YNL322C, strain KRE1 (second series), hits give low values 0.995 | S. cerevisiae deletion strains, locus YNL322C, strain KRE1, hits give low values 1.01 | S. cerevisiae deletion strains, locus YNR049C, strain mso1, hits give low values 1.01 | S. cerevisiae deletion strains, locus YNR052C, strain pop2, hits give low values 1.01 | S. cerevisiae deletion strains, locus YOL006C, strain TOP1, hits give low values 1.05 | S. cerevisiae deletion strains, locus YOL012C, strain htz1 1.05 | S. cerevisiae deletion strains, locus YOL147C, strain pex11, hits give low values 1.04 | S. cerevisiae deletion strains, locus YOR001W, strain rrp6, hits give low values 1 | S. cerevisiae deletion strains, locus YOR061W, strain CKA2, hits give low values 1.02 | S. cerevisiae deletion strains, locus YOR069W, strain VPS5, hits give low values 1.01 | S. cerevisiae deletion strains, locus YOR070C, strain gyp1, hits give low values 1 | S. cerevisiae deletion strains, locus YOR080W, strain dia2, hits give low values 0.996 | S. cerevisiae deletion strains, locus YOR083W, strain WHI5 (second series), hits give low values 1.01 | S. cerevisiae deletion strains, locus YOR083W, strain WHI5, hits give low values 0.996 | S. cerevisiae deletion strains, locus YOR106W, strain vam3, hits give low values 0.989 | S. cerevisiae deletion strains, locus YOR136W, strain idh2, hits give low values 1.03 | S. cerevisiae deletion strains, locus YOR144C, strain elg1, hits give low values 1.03 | S. cerevisiae deletion strains, locus YOR184W, strain ser1, hits give low values 1.06 | S. cerevisiae deletion strains, locus YOR231W, strain MKK1, hits give low values 1 | S. cerevisiae deletion strains, locus YOR265W, strain rbl2, hits give low values 0.994 | S. cerevisiae deletion strains, locus YOR270C, strain vph1, hits give low values 0.995 | S. cerevisiae deletion strains, locus YOR290C, strain snf2, hits give low values 1.02 | S. cerevisiae deletion strains, locus YOR316C, strain cot1, hits give low values 1.03 | S. cerevisiae deletion strains, locus YPL051W, strain arl3, hits give low values 1 | S. cerevisiae deletion strains, locus YPL055C, strain LGE1, hits give low values 1.02 and 0.98 | S. cerevisiae deletion strains, locus YPL078C, strain atp4, hits give low values 0.998 | S. cerevisiae deletion strains, locus YPL106C, strain sse1, hits give low values 0.976 | S. cerevisiae deletion strains, locus YPL240C, strain hsp82, hits give low values 1 | S. cerevisiae deletion strains, locus YPL241C, strain CIN2, hits give low values 1.01 and 0.988 | S. cerevisiae deletion strains, locus YPL256C, strain CLN2, hits give low values 1.03 | S. cerevisiae deletion strains, locus YPR119W, strain clb2, hits give low values 1.04 | S. cerevisiae deletion strains, locus YPR141C, strain kar3, hits give low values 1.02 | S. cerevisiae deletion strains, locus YPR163C, strain tif3, hits give low values 1.04 | S. cerevisiae deletion strains, locus YPR167C, strain met16, hits give low values 1.03 | S. cerevisiae deletion strains, strain wtn01, hits give low values 1.03 | S. cerevisiae strains, strain wild type, hits give low values 1
